This note sets out measurements from ChEMBL document CHEMBL4513216, “Probing the Open Global Health Chemical Diversity Library for Multistage-Active Starting Points for Next-Generation Antimalarials” (ACS Infect Dis, 2020).

The campaign covered roughly 69,000 compounds. About 8,600 (12%) showed an effect of 50% or more. Many of the other results were omitted from the sample, so strong results are more common in it than they were.

This experiment concerns Plasmodium berghei. The experiment can be described thus: Screen against P. berghei liver stage (PbLuc), transformed with Luciferase, at 10uM. The class given is functional, HepG2. To be noted: tested at 10 uM.
For the compound `CCC[C@H]1CN(c2cncc(C(=O)N(C)C)n2)C[C@@H]1N(C)C`, the INHIBITION is 33.7%. With `CNC(=O)CCc1cccc(C2CCCN(c3cc(C)ncn3)C2)n1` (stereo not drawn), the INHIBITION is on record as 44.8%. Consider `Cc1ccnc(OCC(=O)N2CCC(C(N)=O)CC2)n1`, for which the INHIBITION is 26.4%. With `c1ccc2oc(CN3CCCC(Cn4cncn4)C3)nc2c1` (stereo not drawn), the INHIBITION is recorded as 16.34%. The result for `O=C([C@H]1CN(Cc2ccccc2F)C[C@H]2OCC[C@@H]12)N1CCCO1` reads 61.9%; that for `O=S(=O)(c1ccccc1Cl)N1CCCC(c2ncc[nH]2)C1` (stereo not drawn), 21.6%. The result for `FC(F)(F)c1cc(C2CCN(c3cnccn3)CC2)n2ccnc2n1` reads -7.98%; that for `Cc1cnc(C(=O)N2CCN(c3ncc4c(n3)CCOC4)CC2)cn1`, 27.4%.

Turning to `COc1ccc(CNC(=O)N2CCOCC2C2CC2)cc1C` (stereo not drawn), the INHIBITION was determined as 66.7%. Under `OCC1CCCN1c1cc(NCc2ccccn2)ncn1` (stereo not drawn) stands -41.6%; under `COc1ccc(CN2CCc3ncnc(C4CCOC4)c3CC2)cc1` (stereo not drawn), 24.6%; under `Cc1cc(CNC(=O)N(Cc2ccc(F)cc2F)C2CC2)no1`, 44.1%.

Regarding `Cc1cnn(CC2CN(Cc3nc4ccccc4n3C)CCO2)c1` (stereo not drawn), the INHIBITION is listed as -43.6%.

As for `Cc1noc(C2CCCN(C(=O)CCCNc3ncccn3)C2)n1` (stereo not drawn), the INHIBITION was 8.535%. The result for `c1coc(CN2CCCn3c(nnc3Cn3cccc3)C2)c1` reads 45.4%; that for `CC(C)n1ccnc1CN1CCOC(CCc2ccccc2)C1` (stereo not drawn), 9.34%; that for `O=C(c1ccc[nH]1)N1CCc2ccc(S(=O)(=O)N3CCOCC3)cc2C1`, 6.99%. The result for `O=C(c1ccnc(N2CCOC(c3ccc(Cl)cc3)C2)c1)N1CCCC1` (stereo not drawn) reads 73.5%; that for `O=C(CCCOCc1ccccc1)N1CCCC(c2ncc[nH]2)C1` (stereo not drawn), 6.11%. Consider `CS(=O)(=O)NCCC(=O)Nc1cnn(-c2ccccc2Cl)c1`, for which the INHIBITION is listed as 7.08%.

Turning to `O=C(c1cc(C2CC2)[nH]n1)N1CCN(c2nccs2)CC1`, the INHIBITION is 6.02%. Under `Cn1cc(C2CC(=O)NC23CCN(C(=O)NC2CC2)CC3)cn1` (stereo not drawn) stands 62.9%; under `CCc1nc(CN2CCOC(CNc3cccnn3)C2)cs1` (stereo not drawn), 41.5%; under `CCN1CCc2c(cccc2NC(=O)N(C)C2CCSC2)C1` (stereo not drawn), 50.8%. The result for `CS(=O)(=O)c1ccc(NC(=O)CSc2ccc3c(c2)CCC3)cn1` reads 53.4%. On to `COC(=O)c1cc(C)nc(N2CCN(Cc3ccn(C(C)C)c3)CC2)n1`, for which the INHIBITION is listed as 24.2%.

`CN(C)CCN1C(=O)CCCC12CCCN(Cc1ccc[nH]1)C2` (stereo not drawn): the INHIBITION came to 26%. Under `Cn1nccc1C(=O)N1CCCN(CCCc2ccccc2)CC1` stands -16.8%. As for `N#Cc1ccc(CN(CC(N)=O)C2CCCC2)cc1`, the INHIBITION was 90.2%. The result for `CC(C)n1nc(CN2CCCC2=O)c2c1CN(C(=O)c1ccc[nH]1)C2` reads 7.67%; that for `CCn1ccc(NC(=O)c2cc(C)on2)n1`, -9.21%. As to `Nc1cc2c(nn1)CCN(C(=O)Cc1ccc3c(c1)CCCC3)C2`, the INHIBITION is on record as 8.4%. Regarding `COc1cc(CNC(=O)N(Cc2ccc(F)cc2F)C2CC2)ccn1`, the INHIBITION was -15.5%. Under `Cc1cc(C)n(C2CCCN(C(=O)CCc3nccs3)C2)n1` (stereo not drawn) stands 21.6%; under `Cc1ncsc1C(=O)NCC1CCC2(CCNCC2)CO1` (stereo not drawn), -10.9%; under `COCCN(C(=O)c1ccccn1)c1nc2c(s1)CCc1c-2cnn1C`, 59.3%. In the case of `CC(NC(=O)Nc1nccs1)c1ccc(S(C)(=O)=O)cc1` (stereo not drawn), the INHIBITION amounted to 16.8%.

Consider `Cn1c(=O)oc2ccc(S(=O)(=O)N3CCC(c4ccccc4)C3)cc21` (stereo not drawn), for which the INHIBITION is -5.26%. The result for `CN1C(=O)CC(c2cnn(C)c2)C12CCN(C(=O)c1ccco1)CC2` (stereo not drawn) reads 10.1%; that for `c1cnc(-c2nc(CN3CCOC(Cn4cncn4)C3)cs2)nc1` (stereo not drawn), 88.1%. `Cn1cncc1CNC1CC2(CCN(S(C)(=O)=O)CC2)c2ccccc21` (stereo not drawn): the INHIBITION was 23.1%. Under `O=C(NCc1cc(=O)n2c(n1)CN(CC1CC1)CCC2)c1ccsc1` stands 89.2%; under `CCN1CC(C(=O)N2CCc3cc(C(=O)N(C)C)n(C)c3C2)CCC1=O` (stereo not drawn), 51.7%; under `O=C1CCC2(CCC(NCc3cccnc3)CC2)N1Cc1ccccc1` (stereo not drawn), 48.2%. Under `COc1ccccc1OC1CN(C(=O)CN(C)Cc2ccncc2)C1` stands -2.04%. The result for `CC(C)C(=O)N1CCC12CCCN(C(=O)c1ccccc1)C2` (stereo not drawn) reads 36.2%. In the case of `CN(CCO)C[C@@H]1CN(C2CCN(c3ccccc3Cl)CC2)C[C@@H]1CO`, the INHIBITION came to 55.2%. Under `C/N=C1\c2cc3cc(OC)ccc3n2CCN1C` stands -6.09%; under `Cc1oc(-c2cccc(F)c2F)nc1CN(C)CCC(C)(C)O`, 16%. The result for `Cc1occc1C(=O)N1CC[C@H]2C[C@@H](c3nnc(C4CC4)o3)O[C@@H]2C1` reads 68.4%; that for `O=C(CCN1CCCCO1)N1CCC(CO)(Cc2ccccc2)CC1`, -9.44%; that for `O=C(NCc1ccc(-n2cncn2)nc1)c1ccc2c(c1)CCC2`, -45.9%. Under `CN(C)C(=O)N1C[C@H]2CC[C@@H](C1)N(Cc1nnc(-c3ccccc3)o1)C2` stands -3.73%; under `COCCN1CCN(S(C)(=O)=O)Cc2cccnc21`, -0.284%; under `CCn1cc(CN2CCCN(C(=O)c3ccccc3C)CC2)cn1`, -57.4%.

On to `CCC(CNC1CCN(C(C)=O)CC1)Oc1cccc(C)c1` (stereo not drawn), for which the INHIBITION is given as 61.5%.

With `CCN(CC(C)C#N)C(=O)CNc1cc(Cl)ccc1C(N)=O` (stereo not drawn), the INHIBITION is 17.5%.

Turning to `Cc1nc(C)n(CC2CCCN(CC(=O)Nc3nnc(C)s3)C2)n1` (stereo not drawn), the INHIBITION was determined as 33.25%. Turning to `CSCCc1c(-c2ccccc2)ncn1[C@H]1C[C@@H](C(=O)O)N(C)C1`, the INHIBITION turned out to be 19.5%. Regarding `Cn1cc(C2=CCN(CCCC(=O)Nc3ccc(C#N)cc3)CC2)cn1`, the INHIBITION is reported as 50.4%. On to `COCC(=O)Nc1cc(S(=O)(=O)C(F)(F)F)ccc1OC`, for which the INHIBITION is listed as 33.7%. For `CC(NC(=O)NCc1ccccc1)(C(=O)O)c1ccco1` (stereo not drawn), the INHIBITION was found to be 58%.

Turning to `Cc1cc(C2CCCN2C(=O)c2csc(-c3cnn(C)c3)n2)on1` (stereo not drawn), the INHIBITION is given as -1.445%. Under `COc1ccc(CN(C)[C@@H]2CN(S(=O)(=O)C(C)C)C[C@H]2O)cc1` stands 2.15%; under `CNC(=O)C1(c2cnccn2)CCCN1C(=O)c1cccc(F)c1` (stereo not drawn), 1.5%; under `CCCN(C(=O)COC)c1nc2c(s1)CCc1c-2cnn1C`, 5.13%. Under `CC(C)COC(=O)N1CCN(C(=O)c2ccc3nccn3c2)CC1` stands 50.1%; under `Cc1nc(NC(=O)C2CCCN(C(N)=O)C2)sc1-c1ccccc1` (stereo not drawn), 34.1%. The result for `CC(C)CC(=O)N(C)CC(=O)Nc1ccc(Br)cn1` reads 29.7%.

Consider `CCOCCCNC(=O)C1(C)CCC(=O)N1c1cc(OC)ccc1OC` (stereo not drawn), for which the INHIBITION was determined as 28.3%.

`Cc1cccc(C2(O)CCN(Cc3ccccc3N3CCCC3)CC2)c1`: the INHIBITION came out at 61%. For the compound `COc1cc(C)c(S(=O)(=O)NCc2cccnc2N(C)C)c(C)c1`, the INHIBITION turned out to be 61.7%.

`CCCN1CCCn2nc(CNS(=O)(=O)c3cnn(CC)c3)cc2C1`: the INHIBITION was determined as 29.1%. Under `C=C(C)COc1ccccc1C(=O)NCCc1cc(O)nc(C)n1` stands 41.3%; under `CN1CCN(C(=O)c2cc3c(s2)CCN3C(=O)C2CC2)CC1`, -29.8%. For `COc1ncccc1CN1Cc2nnn(C)c2C(COCC2CC2)C1` (stereo not drawn), the INHIBITION is recorded as 28.4%.

As to `O=C(c1ccc(Cl)cc1)N1CCn2c(nn(-c3ccncc3)c2=O)C1`, the INHIBITION was 49.9%.

Take `O=C([C@H]1CCCO1)N1CCCC2(COCCN(c3ccccc3)C2)C1` (stereo partly drawn): the INHIBITION is given as 66.3%.

Consider `O=C(NCc1nnc2n1CCCCC2)N(CC1CCOC1)C1CC1` (stereo not drawn), for which the INHIBITION was determined as 55%. For `N[C@H]1CCCN(C(=O)c2cnc(COc3ccccc3)nc2O)C1`, the INHIBITION is on record as -58%.

For the compound `O=C1CN(CCS(=O)(=O)c2ccc(Cl)cc2)CCN1`, the INHIBITION was 14%. As to `CN1C[C@H]2CNC[C@@]2(C(=O)N2CCN(c3ncccc3C#N)CC2)C1`, the INHIBITION is 48.1%. The result for `Cc1nnc(C2Cc3ccccc3CN2Cc2c(C)noc2C)o1` (stereo not drawn) reads 19.5%; that for `Cc1cnc(CN(C)Cc2cc3c(cc2OC(F)F)OCO3)o1`, 60%. The result for `CCOc1ccc(NC(=O)Nc2cnc(N3CCOCC3)nc2)cc1` reads -8.66%; that for `Cn1nccc1CN1CCCC(COc2ccccc2F)C1` (stereo not drawn), 17.4%; that for `Cc1cccc(NC(=O)C2CSc3ncc(C)c(=O)n3C2)n1` (stereo not drawn), 6.83%. Under `O=C(CCc1ccccn1)NC1CCN(c2cccc(Cl)c2)C1` (stereo not drawn) stands 46.4%. Consider `COCC(=O)NCc1cc(=O)n2c(n1)CN(Cc1ccoc1)CCC2`, for which the INHIBITION is recorded as 36.9%. The result for `Cc1nn(C)c(N(C)C)c1CNCc1cccc(Cn2cncn2)c1` reads -17.6%. The result for `O=C(NCC1CC1)c1cc(Br)cnc1N1CCCCC1` reads 16.4%; that for `Cc1noc(C)c1S(=O)(=O)NC(=O)COc1ccc(C(C)C)cc1`, 4.1%. Under `Cc1c(S(=O)(=O)N2CCOCC2)cc2c(C)cc(=O)n3c2c1CCC3` stands 2.45%; under `COC(CNC(=O)NCc1c(C)cc(C)[nH]c1=O)c1ccccc1` (stereo not drawn), 36.1%.

Consider `Cc1noc(C)c1CNCc1nn(-c2ccccc2)c2c1CCC2`, for which the INHIBITION turned out to be -0.159%. The result for `CCc1cc(N[C@@H]2CC[C@@H](N)C2)n2nc(C)c(C)c2n1` reads -42.8%; that for `COc1ccc(CN2CCC3(CC2)CCN(CC(=O)N(C)C)C3=O)cc1`, -8.51%. The result for `c1ccc(CO[C@@H]2CN(Cc3nccs3)[C@@H]3COC[C@@H]32)nc1` reads 59.3%; that for `Nc1ncc(-c2csc(NC(=O)C[C@H]3COCCN3)n2)cn1`, -7.79%; that for `Cc1nc(O)cc(C2CCN(C(=O)c3[nH]nc4c3CC(C)CC4)CC2)n1` (stereo not drawn), 9.52%. Under `COc1ncnc2c1CCN(Cc1cccc(C)n1)CC2` stands 10.7%; under `Cc1nc(C(C)(C)NC(=O)Nc2ccc(C#N)cc2)no1`, 79.2%; under `Cc1cc(O)cc(=O)n1CCCC(=O)Nc1n[nH]c2cccc(F)c12`, 5.03%. For `CCc1ccc(C(=O)O)cc1S(=O)(=O)Nc1ccc(=O)n(C)c1`, the INHIBITION was 9.16%. `O=C(NCCNC(=O)C1CCCCC1)NCCn1cccc1`: the INHIBITION is given as 18.6%.

Turning to `CC(C)(C)c1nc(CNC2CCN(S(C)(=O)=O)CC2)cs1`, the INHIBITION was found to be 20.6%.

Turning to `Cc1cc(C)n(CC2CN(c3ccc(C#N)cn3)CCO2)n1` (stereo not drawn), the INHIBITION is reported as 23.7%.

For the compound `O=C(NCc1cc[nH]n1)NC1CCCN(c2ncccn2)C1` (stereo not drawn), the INHIBITION turned out to be -0.79%.
